The text below walks through data of PubChem BioAssay.

Calls of active or inactive are those of the source.

The target of assay [1] is Albumin (Bos taurus) (UniProt P02769). Description: compounds binding labelled BSA control protein – biochemical, small-molecule microarray, Alexa647 label, 635/667 nm fluorescence, artefact control for SMM control protein annotation, profiling panel (AID 1118).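 Further: score merges 667 nm emission intensity and signal-to-noise per printed compound spot.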 As to conditions: BSA-A647 binding, fluorescence 635 nm, higher = more signal.
A short description of assay [2]: probe aXIP binding to arrayed compounds – biochemical, NeuroSMM set, 635/667 nm fluorescence, primary screen (AID 1119).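 Further: probe is the protein aXip251-270 applied at 1 µg/mL to compound-printed slides; binding of probe to printed compounds measured as 667 nm fluorescence plus signal to noise.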 The note with it: small-molecule microarray, higher = more signal, called active from +8 up or from −8 down.
Assay [3] is described as follows: probe aNOTCH3 binding on compound microarray – biochemical, small-molecule microarray, 635/667 nm fluorescence, primary screen (AID 1120).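 Further: probe is a biotin-tagged antibody raised against NOTCH3 rather than NOTCH3 protein; score merges spot fluorescence near 667 nm with spot signal to noise.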 The note with it: higher = more signal.
Assay [4] is described as follows: probe aNOTCH2 binding on compound microarray – biochemical, small-molecule microarray, 635/667 nm fluorescence, primary screen (AID 1121).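 Further: score merges feature fluorescence read at 667 nm with its signal to noise.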 The note with it: higher = more signal.
In assay [5] the target is Carbonic anhydrase 2 (Homo sapiens) (UniProt P00918). Description: compounds binding carbonic anhydrase 2 – biochemical, small-molecule microarray, Alexa647-labelled CAII, profiling panel (AID 1122). As to conditions: CAII-A647 binding fluorescence, higher = more signal.
Assay [6] is described as follows: COS7 lysate on small-molecule microarray, probe aHis, 635 nm (AID 1123).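 Further: z-score combines 667nm fluorescence intensity with signal-to-noise per printed compound spot.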 The note with it: COS7 cell lysate, fluorescence, higher = more signal.
Assay [7] can be described thus: probe aLAP1 signal on lysate-treated microarray – cell lysate, small-molecule microarray, COS7 lysate, primary screen (AID 1124).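 Further: lysate comes from COS7 cells expressing LAP1 and is applied at 0.3 µg/mL; score merges spot fluorescence near 667 nm with signal-to-noise over triplicate slides.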 The note with it: probe aLAP1, fluorescence, higher = more signal.
Assay [8] concerns Sam68 (KHDRBS1). Put plainly: compounds binding KHDRBS1 protein – biochemical, small-molecule microarray, 635 nm fluorescence, primary screen (AID 1125).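 Further: score merges 667 nm channel intensity with signal to noise over triplicate slides.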 As to conditions: higher = more signal.
Assay [9] has as its system Chordin-like protein 2 (CHRDL2). Put plainly: compounds binding chordin-like 2 – biochemical, small-molecule microarray, 635 nm fluorescence, primary screen (AID 1126).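 Further: printed compound slides probed with Chrdl2 protein at 4 µg/mL for 1 h at 4 C; score merges 667 nm emission intensity with signal to noise over three replicate slides.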 As to conditions: fluorescence 635 nm, higher = more signal.
Assay [10] deals with Concanavalin-A (Canavalia ensiformis) (UniProt P02866). Put plainly: compounds binding concanavalin A lectin – biochemical, small-molecule microarray, Alexa647 label, 635 nm, artefact control for SMM control protein annotation, primary screen (AID 1127).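 Further: z combines 667 nm emission intensity with signal-to-noise across three replicate slides.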 As to conditions: ConA-A647 binding fluorescence, higher = more signal.
A short description of assay [11]: compounds binding Alexa647 anti-His antibody – biochemical, small-molecule microarray, 635 nm fluorescence, artefact control for SMM control protein annotation, primary screen (AID 1128).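 Further: score merges feature fluorescence with signal-to-noise for each printed compound spot.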 The note with it: higher = more signal.
In assay [12] the test system is Human papillomavirus type 1a E7 protein (residues 1-88). Description: HPV1a E7 small-molecule binders, primary screen, biochemical, small-molecule microarray, residues 1-88, 635 nm (AID 1129). The note with it: small-molecule microarray binding, fluorescence 635 nm; higher = more signal.
In assay [13] the target is Focal adhesion kinase 1 (Homo sapiens) (UniProt Q05397). Put plainly: PTK2 protein binding on printed compound slides – biochemical, small-molecule microarray, 635/667 nm fluorescence, BSA, DTT, primary screen (AID 1130).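 Further: composite of spot emission at 667 nm and signal to noise over triplicate slides.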 As to conditions: 635 nm fluorescence, higher = more signal.
In assay [14] the test system is Fibrinogen (Alexa647-labelled). Description: Alexa647-fibrinogen binding to printed small molecules – biochemical, small-molecule microarray, 635/667 nm fluorescence, artefact control for SMM control-protein annotation, profiling panel (AID 1131).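 Further: z-score merges 667 nm fluorescence with per-spot signal-to-noise over triplicate slides.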 As to conditions: fibrinogen-A647 binding fluorescence, higher = more signal.
The target in assay [15] is Follistatin (Homo sapiens) (UniProt P19883). Description: FST protein binding to printed compounds – biochemical, small-molecule microarray, 635/667 nm fluorescence, primary screen (AID 1132). The note with it: 635 nm fluorescence, higher = more signal.
Assay [16] addresses Fibroblast growth factor 2 (Homo sapiens) (UniProt P09038). Put plainly: basic fibroblast growth factor binding to printed compounds – biochemical, small-molecule microarray, 635/667 nm fluorescence, primary screen (AID 1133). As to conditions: FGF2, fluorescence 635/667, higher = more signal.
Assay [17] is described as follows: JC-1 mitochondrial potential readout, lung cancer cells – cell-based, A549, JC-1 fluorescence, basal, 24 h, 100 nL, profiling panel (AID 1138).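 Further: A549 lung adenocarcinoma cells under basal conditions with no added stimulus; test concentration not given here.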 As to conditions: higher = more signal.
For assay [18], the system named is Lefty1. Put plainly: Lefty1 protein binding to printed compounds – biochemical, small-molecule microarray, 635/667 nm fluorescence, primary screen (AID 1139). The note with it: fluorescence 635/667, higher = more signal.
In assay [19] the test system is wheat germ agglutinin (Triticum aestivum), Alexa647-labelled. Put plainly: Alexa647-WGA lectin binding to printed small molecules – biochemical, small-molecule microarray, 635/667 nm fluorescence, artefact control for SMM control-protein annotation, profiling panel (AID 1140).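 Further: score merges 667 nm feature emission with signal to noise over triplicate slides.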 As to conditions: WGA-A647 binding, 635 nm fluorescence, higher = more signal.
In assay [20] the target is Luciferin 4-monooxygenase (Photinus pyralis) (UniProt P08659). Description: inhibition of purified Photinus pyralis luciferase – biochemical, luminescence, purified enzyme, 2006 set, primary screen (AID 1141).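 Further: cell-free assay with purified firefly luciferase at 100 ng per well in PBS; test concentration not given here.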 The note with it: purified firefly luciferase, SteadyGlo luminescence, 30 min; higher = more signal, called active from +8 up or from −8 down.
Chain of Luciferin 4-monooxygenase (Photinus pyralis) (P08659 whole entry, looked up): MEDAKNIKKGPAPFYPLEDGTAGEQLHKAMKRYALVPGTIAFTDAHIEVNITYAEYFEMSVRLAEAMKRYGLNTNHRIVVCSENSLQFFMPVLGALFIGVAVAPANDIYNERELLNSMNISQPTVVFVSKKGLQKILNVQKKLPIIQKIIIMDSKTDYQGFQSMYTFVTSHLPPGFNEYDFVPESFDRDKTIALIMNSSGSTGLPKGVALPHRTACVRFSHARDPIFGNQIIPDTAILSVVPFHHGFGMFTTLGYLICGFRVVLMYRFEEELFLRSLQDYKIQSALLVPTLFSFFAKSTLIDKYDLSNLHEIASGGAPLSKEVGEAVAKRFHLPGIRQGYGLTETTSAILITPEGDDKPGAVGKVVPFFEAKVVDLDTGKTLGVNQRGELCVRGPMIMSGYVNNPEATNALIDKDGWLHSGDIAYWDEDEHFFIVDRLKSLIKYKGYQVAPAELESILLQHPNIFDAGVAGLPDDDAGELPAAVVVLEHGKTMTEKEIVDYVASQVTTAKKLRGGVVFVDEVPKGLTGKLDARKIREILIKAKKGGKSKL

Chain of Follistatin (Homo sapiens) (P19883 whole entry, looked up): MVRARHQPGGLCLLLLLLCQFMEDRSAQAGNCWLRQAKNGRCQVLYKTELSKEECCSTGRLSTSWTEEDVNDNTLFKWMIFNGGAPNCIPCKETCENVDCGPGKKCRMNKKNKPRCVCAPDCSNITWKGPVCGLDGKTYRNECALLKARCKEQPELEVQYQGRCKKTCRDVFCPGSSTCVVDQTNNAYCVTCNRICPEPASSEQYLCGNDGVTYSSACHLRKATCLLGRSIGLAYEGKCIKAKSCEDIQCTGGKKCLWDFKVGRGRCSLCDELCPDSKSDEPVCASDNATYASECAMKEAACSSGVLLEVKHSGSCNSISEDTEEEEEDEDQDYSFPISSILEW
Chain of Fibroblast growth factor 2 (Homo sapiens) (P09038 whole entry, looked up): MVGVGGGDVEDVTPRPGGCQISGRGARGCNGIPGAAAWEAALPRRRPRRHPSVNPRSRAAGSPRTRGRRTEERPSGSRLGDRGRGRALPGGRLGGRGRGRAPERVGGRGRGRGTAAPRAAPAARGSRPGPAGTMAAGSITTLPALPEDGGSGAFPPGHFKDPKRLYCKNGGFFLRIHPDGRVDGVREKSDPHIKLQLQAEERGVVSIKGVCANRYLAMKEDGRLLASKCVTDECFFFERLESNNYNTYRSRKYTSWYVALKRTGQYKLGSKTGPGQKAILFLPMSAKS
Chain of Concanavalin-A (Canavalia ensiformis) (P02866 whole entry, looked up): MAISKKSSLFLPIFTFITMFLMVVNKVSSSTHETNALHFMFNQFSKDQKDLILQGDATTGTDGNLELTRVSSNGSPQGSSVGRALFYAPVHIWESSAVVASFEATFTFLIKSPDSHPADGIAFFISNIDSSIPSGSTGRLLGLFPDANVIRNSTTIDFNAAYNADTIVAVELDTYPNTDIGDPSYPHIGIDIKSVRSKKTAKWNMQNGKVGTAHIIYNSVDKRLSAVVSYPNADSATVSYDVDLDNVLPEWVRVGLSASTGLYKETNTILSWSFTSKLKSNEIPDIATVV
Chain of Focal adhesion kinase 1 (Homo sapiens) (Q05397 whole entry, looked up): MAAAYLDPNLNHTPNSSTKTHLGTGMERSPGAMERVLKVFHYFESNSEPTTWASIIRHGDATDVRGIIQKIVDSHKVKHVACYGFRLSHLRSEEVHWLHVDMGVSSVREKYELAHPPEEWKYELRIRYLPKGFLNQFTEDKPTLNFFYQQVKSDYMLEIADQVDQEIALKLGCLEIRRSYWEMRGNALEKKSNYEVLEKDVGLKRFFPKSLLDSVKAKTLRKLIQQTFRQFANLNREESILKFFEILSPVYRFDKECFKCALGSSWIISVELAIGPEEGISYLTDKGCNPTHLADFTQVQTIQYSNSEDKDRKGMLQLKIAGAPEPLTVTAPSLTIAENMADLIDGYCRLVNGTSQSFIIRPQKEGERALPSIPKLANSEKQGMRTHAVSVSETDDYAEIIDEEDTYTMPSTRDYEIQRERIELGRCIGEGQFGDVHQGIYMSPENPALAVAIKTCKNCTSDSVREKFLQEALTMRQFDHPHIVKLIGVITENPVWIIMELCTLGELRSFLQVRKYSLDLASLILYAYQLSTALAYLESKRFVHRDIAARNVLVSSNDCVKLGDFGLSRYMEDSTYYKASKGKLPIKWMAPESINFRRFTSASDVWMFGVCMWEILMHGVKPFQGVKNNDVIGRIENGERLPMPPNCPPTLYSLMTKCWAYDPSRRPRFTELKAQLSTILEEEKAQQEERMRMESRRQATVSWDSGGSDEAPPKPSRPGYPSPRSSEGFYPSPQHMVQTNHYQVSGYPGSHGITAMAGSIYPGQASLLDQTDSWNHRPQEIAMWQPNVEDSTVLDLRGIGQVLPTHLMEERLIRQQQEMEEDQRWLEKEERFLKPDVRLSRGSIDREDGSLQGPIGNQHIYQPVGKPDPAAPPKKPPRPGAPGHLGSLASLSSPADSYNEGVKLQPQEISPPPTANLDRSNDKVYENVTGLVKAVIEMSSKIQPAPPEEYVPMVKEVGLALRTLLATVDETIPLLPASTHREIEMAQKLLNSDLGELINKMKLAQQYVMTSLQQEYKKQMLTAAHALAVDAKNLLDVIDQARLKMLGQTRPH
Chain of Albumin (Bos taurus) (P02769 whole entry, looked up): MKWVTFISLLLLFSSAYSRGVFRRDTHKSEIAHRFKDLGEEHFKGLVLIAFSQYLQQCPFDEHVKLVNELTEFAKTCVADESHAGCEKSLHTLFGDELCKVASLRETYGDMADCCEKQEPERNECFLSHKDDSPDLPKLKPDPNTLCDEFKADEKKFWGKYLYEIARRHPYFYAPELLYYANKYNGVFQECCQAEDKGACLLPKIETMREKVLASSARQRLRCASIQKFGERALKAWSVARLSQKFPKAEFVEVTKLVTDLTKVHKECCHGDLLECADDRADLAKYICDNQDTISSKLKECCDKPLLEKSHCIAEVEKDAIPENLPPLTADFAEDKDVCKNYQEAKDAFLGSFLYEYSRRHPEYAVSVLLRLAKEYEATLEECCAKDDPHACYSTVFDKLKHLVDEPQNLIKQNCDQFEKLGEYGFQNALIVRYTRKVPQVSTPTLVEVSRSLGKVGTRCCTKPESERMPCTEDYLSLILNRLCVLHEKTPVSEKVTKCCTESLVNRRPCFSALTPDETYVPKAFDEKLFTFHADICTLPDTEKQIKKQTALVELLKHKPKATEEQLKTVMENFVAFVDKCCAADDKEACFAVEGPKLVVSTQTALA

Consider `C=CCOC(=O)[C@H]1[C@@H]2C(=O)O[C@@H](c3ccccc3)[C@@H](c3ccccc3)N2[C@@H](c2ccc(OCCOC(=O)[C@@H]3C[C@@H]4C(=O)N[C@@H](CCCCNC(C)=O)C(=O)N4[C@@H]3c3ccc(O)cc3)cc2)[C@]12C(=O)Nc1ccccc12`, for which the composite z-score in assay [1] is -0.729; in assay [3], 0.173; in [4], -0.0291; in [5], 0.638; in assay [6], 1.94; in assay [7] it was 0.21. Moreover, the composite z-score amounted to 1.3 in assay [8]; 1 in assay [9]; 1.2 in assay [10]; 3.17 in [11]; 1.22 in assay [12]; 1.14 in assay [13]. In addition, the composite z-score in [14] came out at 0.76; in assay [15] it was 1.25; in assay [16], 1.49; in assay [18], 1.23; in assay [19], 0.8. For the same molecule, in assay [2], the composite Z-score was 0.282 (inactive). The z-score in assay [17] was -1.55; in assay [20], -0.907 (inactive).
Regarding `C=C(C)[C@@H]1CC=C(C(O)C2C=CC3C(=O)N(c4ccccc4)C(=O)C3N2Nc2ccccc2)CC1` (stereo not given in full), the composite z-score in [1] amounted to 0.889; in assay [3] it was 0.75; in assay [4] it was 0.405; in [5], 0.879; in assay [6] it was 2.84; in [7] it was 0.736. Besides, the composite z-score in assay [8] was 1.3; in assay [9], 0.543; in assay [10], 1.13; in assay [11] it was 0.858; in assay [12], 1.24; in assay [13], 0.0294. For the same molecule, the composite z-score turned out to be 0.982 in assay [14]; 1.22 in assay [15]; 0.001 in [16]; 0.226 in assay [18]; 1.32 in [19]. Moreover, the composite Z-score in assay [2] was 0.788 (inactive). Besides, the z-score was -0.369 in assay [17] and -1.24 (inactive) in assay [20].
Turning to `NC(=O)NCC#Cc1ccc2c(c1)[C@]1(C(=O)N2)[C@H](C(=O)Nc2nc3ccccc3s2)[C@H]2C(=O)O[C@H](c3ccccc3)[C@H](c3ccccc3)N2[C@@H]1c1ccccc1OCCO`, the composite z-score in assay [1] was 0.46; in assay [3], 1.1; in assay [4], 0.0196; in assay [5], 0.39; in assay [6], 2.83; in assay [7], 1.14. Moreover, the composite z-score in [8] was 1.18; in assay [9] it was 0.277; in assay [10], 1.08; in [11] it was 0.678; in [12] it was 0.759; in assay [13], 0.997. Further, the composite z-score worked out at 0.764 in [14]; 1.22 in assay [15]; 0.624 in [16]; 1.34 in assay [18]; 1.1 in assay [19]. Also, the composite Z-score in assay [2] was 1.24 (inactive). Moreover, the z-score is -2.46 in [17] and -0.921 (inactive) in assay [20].
As to `[N-]=[N+]=NCc1ccccc1C[C@]1(C(N)=O)COC(c2ccc(OCCCO)cc2)=N1`, the composite z-score in assay [1] came out at 0.624; in [3], 0.0225; in assay [4], 0.106; in assay [5], 0.656; in assay [6], 2.24; in assay [7], 1.29. The composite z-score in assay [8] is 0.48; in assay [9], -0.846; in assay [10], 0.556; in assay [11], 0.0064; in [12] it was 0.3; in assay [13] it was -0.0367. In addition, the composite z-score came to 0.389 in assay [14]; 1.24 in assay [15]; 0.261 in assay [16]; 0.299 in assay [18]; 0.821 in assay [19]. Also, the composite Z-score in assay [2] is 0.155 (inactive). Besides, the results for the z-score in assay [17] and in assay [20] were 0.564 and -2.06 (inactive), respectively.
